# Source: the supplement of paper PMC6555819
# What was measured:
# Test in all cases: PBM binding z-score (relative to random genomic background probes); higher = stronger binding; sequences stand for … in GC…GCGATTGACAGCGTAGAATGAAGG
# [1] = tested on: PPARg:RXRa DBDmut IVT, anti-RXR (DBD mutation: RXRa K156A/R161A, NR concentration 270 nM, RXRa partner concentration 90 nM)
# How it was run: (§1)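 Custom Agilent 4×180K protein-binding microarrays carried double-stranded probes, each with a 34-nt variable region. These regions held direct-repeat seeds, single-nucleotide variants, half-site ablations and random human genomic background sequences. Ligand-free nuclear receptor dimers were incubated on the arrays for 1 h, antibodies against each partner (one per run) detected binding, and scanned fluorescence was regression-normalized. Binding z-scores take the random background probes as reference.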
# [2] = tested on: PPARg:RXRa IVT, anti-PPARg (NR concentration 270 nM, RXRa partner concentration 90 nM)
# How it was run: as §1
# [3] = tested on: PPARg DBDmut:RXRa IVT, anti-PPARg (DBD mutation: PPARg1 K132A/R137A, NR concentration 270 nM, RXRa partner concentration 90 nM)
# How it was run: as §1
# [4] = tested on: PPARg DBDmut IVT, anti-PPARg (DBD mutation: PPARg1 K132A/R137A, NR concentration 270 nM)
# How it was run: as §1
# [5] = tested on: PPARg homodimer (NR concentration 180 nM)
# How it was run: as §1
# [6] = tested on: PXR:RXRa (NR concentration 270 nM, RXRa partner concentration 90 nM)
# How it was run: as §1
# [7] = tested on: PXR homodimer (NR concentration 270 nM)
# How it was run: as §1
# [8] = tested on: RARa:RXR (NR concentration 270 nM, RXRa partner concentration 90 nM)
# How it was run: as §1
# [9] = tested on: RARa homodimer (NR concentration 270 nM)
# How it was run: as §1
# [10] = tested on: RARb:RXRa (NR concentration 270 nM, RXRa partner concentration 90 nM)
# How it was run: as §1
Sequence,PBM binding z-score [1],PBM binding z-score [2],PBM binding z-score [3],PBM binding z-score [4],PBM binding z-score [5],PBM binding z-score [6],PBM binding z-score [7],PBM binding z-score [8],PBM binding z-score [9],PBM binding z-score [10]
CGTCCAAGGTCGTAGGAGGTCAGTGAAGACAGAT,0.632,1.67,-0.489,-0.725,2.21,5.77,1.8,4.37,0.332,3.82
CGAACTACGTCAGAACAGGACAGTGAAGGATGAT,-0.549,-0.508,0.627,0.733,0.0908,-0.524,-0.0465,-0.592,-0.0605,-0.283
GGAACAAGGGCAAGTTGATAGCAGAGTTTGATGG,2.92,1.97,-0.205,-0.563,0.831,0.589,1.08,0.364,0.91,2.71
CCTCCGAGGACAGAAGGTCAGAGCTGTCCGCTTT,-0.16,0.312,-1.35,-1.76,2.39,1.76,0.0922,2.49,1.09,3.23
AGTCAAAGTTCATCTAGGTAACGCAAGATATGCT,0.815,4.11,1.46,1.49,3.03,5.12,6.5,3.76,1.42,5.03
TCGAGTAGGTTAGTCGGGCCATTCAGCCAACATA,1.97,1.9,-0.829,-1.18,-0.154,-0.339,-0.506,-0.314,-1,0.287
ACTAGTTGGTCAGCTGAGGTCAAACACAATTCGG,1.45,2.49,0.694,0.579,3.02,6.03,3.32,5.18,2.07,3.62
CGAACGAGGGCATGAGCTGATAGCAAATGCCGAT,2.42,1.97,0.174,-0.689,-0.392,0.327,-0.221,0.529,-0.331,1.87
TCGAGTAGCTTACCAATGGGGCATTCAGCTTTCT,1.07,-0.175,-1.01,-0.741,-0.629,-0.456,-1.19,-0.333,-1.4,-0.426
ACTATTAGTTGAGACGTGGGCAACCGATAGGTTG,-0.218,-0.152,0.175,0.352,-0.426,-0.64,-0.53,-0.914,-0.357,-0.226
TCGAGTAGGTTAGGGGCATACAGAATGGCGTCGA,1.98,1.38,0.000515,-1.13,0.459,0.501,0.171,0.678,-0.124,1.06
CCTAGTTGGTCAGGAGGTTACACACCGGATATGA,0.814,1.65,0.504,0.527,1.84,0.862,0.653,1.38,0.725,1.47
CCTACTGGGCAAAAGGTCATTGATTCCAATGCTC,2.57,5.1,-0.086,-0.781,3.07,4.91,1.5,5.73,1.77,4.35
ACTCGGAGGACAAAGGTCAAAGCTACGCCAGTGA,1.44,4.45,-0.163,-0.288,3.24,5.4,0.776,6.35,0.304,5.24
GCTTGTAGATTAAGGTTAAGAAAGACTAAGCTAA,-0.0536,0.119,0.205,-0.0743,0.0936,0.375,-0.332,1.01,0.194,0.875
GCTCGGATGACAAGGTCAGAGCTTTGTCCGTAGA,0.0806,0.0489,-1.27,-1.25,0.624,1.51,-0.626,2.09,-1.1,2.61
ATTCCAAGGTGATCGTGAGGTCGTTGATACTAAC,0.951,1.47,0.731,0.342,0.792,3.26,1.64,2.55,0.906,1.33
AGAACGAGGGCAAGCTGAGTTGATAGCAGAGTAG,3.94,2.42,0.0132,-0.565,0.238,1.13,0.458,0.426,-0.421,2.46
CCTGCAAGGTCAATGGTCAGCTAAAGCAGCTCGC,2.93,2.76,-0.252,-1.15,2.72,3.78,0.469,4.56,0.759,5.01
AGAACGAGGGCAATAAGTTGATAGCACGGGTGGC,3.47,2.3,0.463,-0.691,0.0949,1.09,3.39,0.217,0.04,1.84
CCTACTGGGCCGAAAAGGTCATTGATGCCGATAA,0.922,2.21,-1.07,-1.05,1.68,4.56,1.74,4.84,0.458,3.77
GCAGACAGGTGAAACGCAAGTAACTCAGGGTGGC,0.725,0.495,-0.728,-0.714,-0.578,-0.359,-0.754,-0.0735,-0.461,0.562
CAAACTAGGTCAAGATGTCAAAGTCCGCTTCCCG,8.4,8.48,2.81,1.01,2.29,1.86,-0.0603,3.02,0.666,4.12
ATCTCTAGGTAACAAGTTCAGTGAGAGAGAGGAC,3.21,3.22,1.3,1.5,1.39,1.73,1.77,0.827,1.3,1.75
CTCGAAAGGTCGGTAGAGGTGAGTATACGGATAA,-0.427,1.32,-0.234,0.272,1.1,2.69,0.0204,2.63,0.416,3.13
